Results: PubChem BioAssay (NCI)
Compounds without any hit were thinned out: in the full panel of roughly 83,000, 20% have a hit.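 Treatment: one concentration, 48 hours, 96-well format. Scoring: percent growth, with anything below 10 considered active.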 Active and inactive are the calls of the source.

Legend:
Assay in all cases: NCI-60 one-dose screen, 48 h (100 = growth as untreated, 0 = no growth, -100 = all killed)
Details in all cases: 10 µM unless noted
[1] = system: NCI-H23 lung
[2] = system: NCI-H226 lung
[3] = system: HOP-62 NSCLC
[4] = system: NCI-H460 lung
[5] = system: NCI-H522 lung
[6] = system: A549/ATCC NSCLC
[7] = system: 786-0 renal
[8] = system: COLO 205 colon
[9] = system: DU-145 prostate
[10] = system: K-562 leukemia
[11] = system: MALME-3M melanoma
[12] = system: MDA-MB-231 breast
[13] = system: RXF 393 renal
[14] = system: SF-268 CNS
[15] = system: SF-539 CNS
[16] = system: UACC-257 melanoma
[17] = system: M14 melanoma
[18] = system: HCT-15 colon
[19] = system: NCI-H322M lung
[20] = system: SF-295 CNS

Measured: growth

Clc1cccc(Cc2cn3cc(-c4ccccc4)nc3s2)c1
active: [8] -36.6% | [17] 6.04%
inactive: [1] 62.6% | [2] 73% | [3] 69.7% | [4] 16.5% | [5] 45.9% | [6] 37.5% | [7] 68.9% | [9] 52.4% | [10] 21.1% | [11] 85.5% | [12] 52.2% | [13] 94% | [14] 64.9% | [15] 41.6% | [16] 37.4% | [18] 40.4%

CCN1C[C@@H](C)n2c(c(O)c3c(=O)n(Cc4ccc(F)c(Cl)c4)nc(C(=O)NC)c32)C1=O
inactive: [1] 11.3% | [19] 18.4% | [3] 26% | [4] 15.2% | [5] 69.3% | [6] 11% | [7] 18.4% | [8] 101% | [9] 22.6% | [10] 42% | [12] 50.7% | [14] 23.2% | [17] 30.4%
active: [11] 5.1% | [13] 2.79% | [20] 0.0694% | [15] 3.53% | [16] 3.7% | [18] 6.16%

O=C1OCCCCCCCCCC#Cc2ccccc21
inactive: [1] 97% | [2] 110% | [3] 99.7% | [4] 133% | [5] 71.2% | [6] 103% | [7] 103% | [8] 100% | [9] 116% | [10] 94.2% | [11] 146% | [12] 110% | [14] 182% | [20] 151% | [15] 105% | [16] 124% | [17] 109% | [18] 109%

CO[C@H]1/C=C/O[C@@]2(C)Oc3c(C)c(O)c4c(O)c(c(/C=N/N5CCN(C)CC5)c(O)c4c3C2=O)NC(=O)/C(C)=C\C=C\C(C)[C@H](O)[C@@H](C)[C@@H](O)[C@@H](C)[C@@H](OC(C)=O)[C@@H]1C (some centres undefined)
inactive: [1] 96.3% | [2] 84.5% | [3] 99.4% | [4] 103% | [5] 105% | [6] 97.1% | [7] 96.6% | [8] 103% | [9] 104% | [10] 100% | [11] 105% | [12] 98.5% | [13] 104% | [14] 109% | [20] 98.8% | [16] 103% | [17] 102% | [18] 87.7%

CCC[C@H](N[C@@H](C)C(=O)N1[C@H](C(=O)O)C[C@@H]2CCCC[C@@H]21)C(=O)OCC
inactive: [1] 94.2% | [2] 105% | [3] 123% | [4] 116% | [6] 91.4% | [7] 103% | [8] 111% | [9] 111% | [10] 116% | [11] 94.2% | [12] 90.4% | [13] 114% | [14] 105% | [20] 111% | [15] 91.4% | [16] 97.9% | [17] 113% | [18] 99.3%

CN1CCN(CC(=O)Nc2nc3c(s2)Nc2cc(Cl)c(Cl)cc2NC3=O)CC1
inactive: [1] 106% | [2] 96.1% | [3] 98.3% | [4] 104% | [5] 77% | [6] 95.9% | [7] 99.2% | [8] 107% | [9] 117% | [10] 81.3% | [11] 107% | [12] 123% | [14] 111% | [20] 108% | [15] 107% | [16] 87.9% | [17] 105% | [18] 104%

O=C(OCCBr)c1ccc(Cl)c([N+](=O)[O-])c1
active: [5] 8.61%
inactive: [1] 104% | [2] 126% | [3] 131% | [4] 103% | [6] 104% | [7] 102% | [8] 106% | [9] 14.6% | [10] 82.9% | [11] 97.2% | [12] 92% | [13] 132% | [14] 100% | [15] 102% | [16] 86.8% | [17] 91.8% | [18] 90.9%

COc1cc2cn3c4ccc(O)cc4nc(N)c3c2cc1OC
active: [1] 0.98% | [4] 1.19% | [5] -39.4% | [7] 6.11% | [13] 9.93% | [20] 9.44% | [15] -18.3% | [16] 6.97% | [17] -9.75%
inactive: [2] 25.7% | [3] 11.9% | [6] 18.4% | [11] 31.2% | [12] 61.6% | [14] 20.8% | [18] 31.4%

CC(c1cc(Cl)ccc1O)c1cc(Cl)ccc1O
inactive: [1] 17.9% | [2] 82.5% | [3] 84.3% | [4] 15.7% | [6] 29.3% | [7] 90% | [9] 50.7% | [10] 28.7% | [11] 16.5% | [12] 43.8% | [13] 49.6% | [14] 35% | [20] 45.9% | [16] 33% | [17] 22.7% | [18] 29.7%
active: [5] -39.3%

CCN(CC)CCOc1ccc(C2=C(c3ccccc3)CCc3cc(OC)ccc32)cc1
active: [1] -11.6% | [3] -74.9% | [4] -55.9% | [5] -25.3% | [7] -82.3% | [8] -69.6% | [10] -31% | [11] -91.4% | [12] -2.94% | [20] -72.7% | [15] -17.4% | [17] -63.6% | [18] 6.79%
inactive: [2] 58.6% | [9] 41.3% | [14] 33.1%

COc1ccc2nccc(/C=C/c3ccnc4ccc(OC)cc34)c2c1
inactive: [1] 104% | [19] 120% | [3] 114% | [4] 100% | [5] 112% | [6] 66.1% | [7] 105% | [8] 119% | [9] 104% | [10] 52.5% | [11] 146% | [12] 114% | [13] 37.4% | [14] 71.3% | [20] 129% | [15] 106% | [16] 153% | [17] 110% | [18] 101%

COc1ccc(-c2noc(N)c2-c2cc(OC)c3c(c2)OCO3)cc1
inactive: [1] 28.1% | [2] 86.3% | [3] 34.6% | [4] 16% | [6] 29.2% | [7] 59.7% | [8] 12.4% | [9] 28.7% | [12] 47.6% | [13] 32.4% | [14] 35.6% | [16] 50.8% | [17] 11.7% | [18] 20.6%
active: [5] -23.4% | [10] 2.56% | [11] -2.12% | [15] 9.14%

COc1cc(-c2cc(C(=O)Nc3nc4ccccc4s3)nc3cc(-c4ccccc4)nn23)cc(OC)c1OC
inactive: [1] 49.1% | [2] 70.2% | [3] 46.6% | [4] 79.3% | [5] 18.8% | [6] 77.5% | [7] 81.6% | [9] 51.5% | [10] 53.2% | [11] 28.5% | [12] 66.1% | [13] 66.7% | [20] 53% | [16] 59.1% | [17] 26.3% | [18] 85.3%
active: [15] 4.14%

c1ccc2c(c1)[nH]c1c2cc[n+]2cc3c(cc12)CCCC3
inactive: [1] 40.6% | [2] 35.5% | [3] 18.8% | [4] 15.2% | [6] 64% | [7] 48.7% | [8] 36.3% | [9] 40.9% | [10] 16.9% | [12] 31.4% | [13] 76.8% | [14] 23% | [15] 37.6% | [16] 38.4% | [17] 19.7% | [18] 96.9%
active: [11] 3.13%

CCCC[N+](CCCC)=c1ccc2nc3c(C)cc(N(CC)CC)cc3sc-2c1
active: [1] -36.2% | [3] -23.4% | [4] 2.83% | [5] -17.1% | [8] -41.1% | [10] -49.1% | [11] -78.6% | [12] -29.4% | [13] -25.8% | [20] -24.4% | [15] -62.5% | [16] -41% | [17] 7.11% | [18] -33.5%
inactive: [2] 18.4% | [6] 16.7% | [9] 13.7% | [14] 10.4%

ClC1C2CC(c3ccccc32)C1Cl (centres undefined)
inactive: [1] 106% | [2] 109% | [3] 129% | [4] 110% | [5] 100% | [6] 110% | [7] 103% | [9] 118% | [11] 126% | [12] 107% | [13] 110% | [14] 110% | [20] 123% | [15] 95.8% | [16] 112% | [17] 103% | [18] 109%

Cc1scc2c1N(C(=O)CN1CCN(C)CC1)c1ccccc1NC2=O
inactive: [1] 93.9% | [19] 105% | [3] 103% | [4] 124% | [5] 104% | [6] 104% | [7] 98.8% | [8] 108% | [9] 118% | [10] 108% | [11] 108% | [12] 99.6% | [13] 111% | [14] 110% | [20] 101% | [15] 112% | [16] 106% | [17] 111% | [18] 107%

N#Cc1ccc(NC(=O)Nc2ccc(Oc3ccc(NC(=O)Nc4ccc(C#N)cc4)cc3)cc2)cc1
active: [1] -0.877% | [5] -33.4% | [10] 0.451%
inactive: [2] 42.5% | [3] 31.6% | [4] 18.9% | [6] 26.9% | [7] 30.3% | [9] 35.3% | [11] 54.4% | [12] 53.5% | [13] 83.2% | [14] 42.1% | [20] 23.7% | [15] 71% | [16] 37% | [17] 26.2% | [18] 32.1%
